hcGAS lum – human cGAS inhibition. 0.081% of 290,000 active. Q8N884. recombinant h-cGAS, ATP depletion, Kinase-Glo luminescence. inhibition, % at 12.5 µM
Target sequence (Q8N884 whole entry, looked up): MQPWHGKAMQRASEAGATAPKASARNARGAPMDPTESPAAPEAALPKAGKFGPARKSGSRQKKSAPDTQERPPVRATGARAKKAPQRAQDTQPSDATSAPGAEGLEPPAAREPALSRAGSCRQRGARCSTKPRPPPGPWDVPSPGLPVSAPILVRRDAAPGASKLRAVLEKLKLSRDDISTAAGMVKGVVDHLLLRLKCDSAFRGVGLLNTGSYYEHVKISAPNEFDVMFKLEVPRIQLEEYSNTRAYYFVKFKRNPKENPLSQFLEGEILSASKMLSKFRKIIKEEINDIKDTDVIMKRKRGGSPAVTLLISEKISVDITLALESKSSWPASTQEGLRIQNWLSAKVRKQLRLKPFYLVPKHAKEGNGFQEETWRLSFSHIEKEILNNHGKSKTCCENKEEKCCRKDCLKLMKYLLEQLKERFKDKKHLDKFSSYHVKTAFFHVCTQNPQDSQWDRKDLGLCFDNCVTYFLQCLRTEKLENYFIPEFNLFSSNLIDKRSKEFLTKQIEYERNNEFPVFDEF
mcGAS inh – mouse cGAS inhibition by luminescence; inhibition, % at 12.5 µM; Q8C6L5; AID 1259399; 0.15% of 160,000 active; recombinant cGAS, Kinase-Glo ATP depletion luminescence
NPYLR7 agonist – mosquito NPYLR7 agonism. HEK293T NPYLR7/Galpha15, GCaMP6s calcium fluorescence. activation, % at 10 µM. 0.15% of 270,000 active; in the data active = activation above about 40%
Large screens that a line does not name were inactive. Hits are enriched below; roughly 0.28% of the tested compounds scored in any of these assays. Rule as the data show it, unless noted: active = inhibition above about 40%; inactive = the rest.

CCOC(=O)c1[nH]c2c([N+](=O)[O-])cc(C)cc2c1CCN1C(=O)c2ccccc2C1=O	none
CC(=O)N[C@H]1CCN(C(=O)C[C@@H]2[C@H](O)CCC3[C@]4(C)CO[C@@H](Cc5ccccc5)O[C@@H]4CC[C@]32C)C1 (stereo partly specified)	none
O=C1NC(=NS(=O)(=O)c2ccccc2)SC1=Cc1cc([N+](=O)[O-])ccc1O	mcGAS inh 74.8, NPYLR7 agonist 61.0
CCCCN1CCC(COC(=O)c2cc(Cl)c(N)c3c2OCCO3)CC1	mcGAS inh 91
CCC(NC(=O)c1ccc[nH]1)C(=O)N1CCOCC1 (stereo unspecified)	none
COc1cc(C)c(CN2CCN(Cc3nc4cc(Cl)ccc4c(=O)[nH]3)CC2)cc1OC	none (no result: mcGAS inh)
O=C(Nc1cccc2nsnc12)c1ncn[nH]1	none (no result: mcGAS inh)
COCCN(Cc1ccc(C)cc1)CC(O)COCC(C)C (stereo unspecified)	mcGAS inh 90
COCc1c(Br)c(C)nc(OCC(=O)N/N=C\c2cc(I)c(O)c(OC)c2)c1C#N	none
COc1cc(C(=O)O)c(N)cc1OC(F)F	none (no result: mcGAS inh)
CCOc1nc(-c2ccc(Cl)c(Cl)c2)n(-c2cccc(NC(=O)c3ccc(OC)cc3)c2)n1	none
Cc1cc(Cl)ccc1NC(=O)c1nc(C)n2c1CCCC2	none (no result: mcGAS inh)
O=C(Nc1ccccc1I)c1c2c(nc3ccccc13)CCCC2	none
COc1ccc(CN2CCN(Cc3cnc(N)nc3)CC2CCO)c(F)c1 (stereo unspecified)	none
Clc1cc2c(c(CSc3nnnn3-c3ccccc3)c1)OCOC2	hcGAS lum 72
COc1ccc(C)c2sc(NC(=O)c3cc(C)no3)nc12	none
CC(C)CN(Cc1ccsc1)CC(O)COc1ccc(Cl)cc1 (stereo unspecified)	none
CCC(C)N(CC(=O)N(Cc1ccccc1)Cc1ccc(C)s1)C(=O)Nc1cccc(Br)c1 (stereo unspecified)	none
COc1cccc(CN(Cc2ccc(F)cc2)CC(O)COc2ccccc2)c1 (stereo unspecified)	mcGAS inh 76.3
O=C(Nc1ccc(F)c(F)c1)c1ccc(Br)s1	none (no result: mcGAS inh)
COc1cc(/C=C2\C(=N)N3N=CSC3=NC2=O)ccc1OC(=O)c1cccc(C)c1	none (no result: mcGAS inh)
O=C(Nc1ncccc1O)c1nc(-c2ccccc2)n2c1CCCCC2	hcGAS lum 66
CCN1CCc2c(sc(NC(=O)C3=COCCO3)c2-c2nc3ccccc3s2)C1	NPYLR7 agonist 59.9 (no result: mcGAS inh)
COc1ccc(-c2csc(NC(=O)CCl)n2)c(O)c1	mcGAS inh 60
O=C(COc1ccc(Cl)cc1)N1CCc2ccccc2C1c1ccc(Cl)cc1 (stereo unspecified)	none

Screens (PubChem BioAssay)
